Reference: PubChem BioAssay AID1452 (National Center for Advancing Translational Sciences (NCATS), 2008)
Hit rate of the full screen: of about 150,000 compounds, about 190 (0.13%) were called active. Roughly 2% stayed inconclusive and do not appear here. Calls come from the whole dose curve; as a rule, active = well fitted inhibition curve with a large enough effect; inconclusive = small, poorly fitted or top-dose-only effect; inactive = flat fitted curve, though single readings scatter. Shown is part of a subset that was picked to be rich in actives.

biological target: Polyunsaturated fatty acid lipoxygenase ALOX12 (Homo sapiens) (UniProt P18054); experiment: qHTS Assay for Inhibitors of 12-hLO (12-human lipoxygenase); conditions: purified 12-hLO, xylenol orange hydroperoxide absorbance; series mostly up to 57.1 µM; note: nearly all actives have a fitted effect of over 55% in size
Sequence (P18054 whole entry, looked up): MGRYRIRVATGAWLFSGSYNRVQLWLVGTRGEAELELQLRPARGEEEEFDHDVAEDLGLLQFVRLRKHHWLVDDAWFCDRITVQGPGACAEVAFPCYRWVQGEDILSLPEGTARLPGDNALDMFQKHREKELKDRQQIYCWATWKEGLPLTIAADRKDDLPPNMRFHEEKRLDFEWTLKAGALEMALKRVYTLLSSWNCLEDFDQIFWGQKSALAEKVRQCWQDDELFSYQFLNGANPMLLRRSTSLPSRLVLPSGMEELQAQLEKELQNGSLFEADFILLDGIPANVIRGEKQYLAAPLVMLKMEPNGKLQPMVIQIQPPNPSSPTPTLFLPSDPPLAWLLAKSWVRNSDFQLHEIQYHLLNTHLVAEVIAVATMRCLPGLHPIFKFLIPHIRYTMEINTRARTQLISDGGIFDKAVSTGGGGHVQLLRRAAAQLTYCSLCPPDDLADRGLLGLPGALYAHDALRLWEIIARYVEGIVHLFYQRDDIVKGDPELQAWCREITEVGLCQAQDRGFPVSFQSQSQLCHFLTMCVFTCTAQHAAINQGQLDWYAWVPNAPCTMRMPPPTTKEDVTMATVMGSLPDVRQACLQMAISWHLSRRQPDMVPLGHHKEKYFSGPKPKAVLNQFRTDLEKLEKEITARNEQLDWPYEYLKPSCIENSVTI
Excerpt: Assay Provider: Holman, T.R., University of California, Santa Cruz Screening Center PI: Austin, C.P. Screening Center: NIH Chemical Genomics Center [NCGC] Human lipoxygenase 12hLO is a member of the closely related lipoxygenase family of enzymes which catalyze the site-specific oxidation of arachidonic acid to various hormone precursor molecules and as such is a candidate for drug development in a variety of disease areas, such as cancer and inflammation. Inhibition of 12hLO activity was screened by utilizing arachidonic acid as a substrate. The extent of hydroperoxide product formation was measured by a secondary chromogenic reaction in which xylenol orange (XO, Sigma-Aldrich, cat. number 39,818-7) reacts with the ferric ions produced from the reaction between the hydroperoxide and ferrous ions. The Fe(III)-XO complex is characterized with red-shifted absorbance at 560 nm. A purified preparation of human 12hLO was supplied by Professor Ted Holman, University of California, Santa Cruz.
Assay Protocol: Buffer: 25 mM Hepes pH 7.0, 0.01% Triton X-100. Reagents/Controls: Buffer in columns 3 and 4 as negative control (no enzyme). Substrate solution: 40 uM arachidonic acid (Sigma-Aldrich, St. Louis, MO) final concentration dispensed throughout the plate. Enzyme: 150 nM 12hLO final concentration in columns 1, 2, 5-48. Column 1 is neutral (100% activity). Column 2 contained pin-transferred titration of NDGA (nordihidroguaiaretic acid, Sigma-Aldrich, N 5023, top concentration 20 mM in DMSO, then 1:3 dilution in duplicate). (Dilution factor: 23 nL into 4 uL.) Chromogenic detection reagent (divalent iron/xylenol orange, Fe-XO): 200 uM xylenol orange plus 300 uM ferrous ammonium sulfate prepared freshly in 50 mM sulfuric acid. Assay Steps: Three uL of enzyme were dispensed to 1536-well Greiner black clear bottom plates. Compounds and controls (23 nL) were transferred via Kalypsys PinTool. The plates were incubated for 15 min at room temperature, and then 1 uL of substrate solution was added to start the reaction. After room temperature incubation for 30 minutes, 4 uL of Fe-XO solution was added to each well and the plates were incubated for 30 min. The absorbance at 405 and 573 nm were measured using ViewLux (Perkin-Elmer) High-throughput CCD imager and absorbance protocol settings. The 573-to-405 absorbance ratio was used to compute reaction progress.
% is set by controls: 0 for no effect and ±100 for the full control effect; potency is the fitted concentration of half-maximal effect.

Activity change, negative = inhibition, inactive:
Cc1cc(N2CCOCC2)nc(-c2ccc(Br)cc2)n1, Cc1ccnc(N2CCC(C(=O)NC3CCCCCC3)CC2)n1, COc1cc2c(cc1NC(=O)COC(=O)/C=C/c1ccccc1)oc1ccccc12, O=C(Nc1ccc(N2C(=O)c3cccc4cccc(c34)C2=O)cc1)c1ccc(N2CCCCC2)c([N+](=O)[O-])c1, COc1ccc(-c2nc3c(c4c2C[C@H](c2ccccc2)OC4)CN(C(=O)C2CC2)CC3)c(C)c1 -3.7% [at 11.4 µM], Cc1cc2oc(=O)cc(-c3ccccc3)c2c(C)c1-c1ccc(OC(F)(F)F)cc1 -2.23% [at 0.00818 µM], C[C@H]1Cc2c(-c3ccccc3)nc3c(c2CO1)CN(C(=O)C1CC1)CC3 2.53% [at 11.4 µM], O=C(CSc1ccccc1)Nc1nnc(/C=C/c2ccccc2)s1, Cc1[nH]n(-c2ccccc2)c(=O)c1/C=N/NC(=O)c1ccoc1C, COC(=O)C1=NNC2(c3ccc(C)cc3)C(=O)N(c3cccc(C)c3C)C(=O)C12 (stereo unspecified), COc1ccc(Cl)cc1NC(=O)CNc1ccccc1F, CN(C(=O)CSc1nnc(-c2n[nH]c3ccccc23)o1)c1ccccc1, C=CCNC(=S)N/N=C/c1ccc(OCc2ccccc2)cc1, O=C1OCCN1C(=O)[C@H]1[C@H](c2ccccc2)C(c2ccc(F)cc2)=NN1c1ccccc1 -8.19% [at 0.00818 µM], Cc1ccc(S(=O)(=O)Nc2nc(C)cc(N/N=C/c3ccc(O)cc3)n2)cc1, CC(=O)NNC1=Nc2ccccc2N(C)C(C)C1 (stereo unspecified), Cc1ccccc1-c1ccc(C(=O)O)s1 1.22% [at 0.00818 µM], O=C1OCCN1C(=O)[C@H]1[C@H](c2ccc(Cl)cc2)C(c2cccc(Cl)c2)=NN1c1ccc(Br)cc1 -6.33% [at 0.00818 µM], COc1ccc(-n2c(C)cc(C(=O)COC(=O)c3cc(OC)c(OC)cc3NC(=O)c3cccs3)c2C)cc1, CCOC(=O)C1=C(N)N(c2ccc(C)cc2)C2=C(C(=O)CCC2)C1c1cccs1 (stereo unspecified), COc1ccc2c(-c3ccccc3)cc(SCC(=O)N(C)C3CCS(=O)(=O)C3)nc2c1 (stereo unspecified), CC(=O)CCC(=O)c1ccc2ccccc2c1, CCOc1ccc(-c2n[nH]c(=S)n2/N=C/c2cc3c(cc2[N+](=O)[O-])OCO3)cc1, CCOC(=O)c1c(NC(=O)Cn2nc(C(F)(F)F)cc2C)sc2c1CCC2, Cc1nc2ccccc2c(=O)n1CCCn1ccnc1, CC[C@@]12C=C(/C=C/c3ccccc3)[C@](CC)(C1)[C@H](c1ccccc1)CC2=O, COC(=O)C1(C(C)=O)CC2=CC[C@H]3C(=O)N(c4ccccc4)C(=O)[C@H]3[C@@H]2Cc2ccccc2[C@@H]1C[N+](=O)[O-] (stereo partly specified), Cc1cccc([C@H]2[C@@H]3C=CC[C@@H](C)[C@@H]3C(=O)N2Cc2ccccc2)c1 -6.11% [at 0.00818 µM], COc1ccc(CCNc2cc(C)nc3c(-c4ccc(Cl)cc4)c(C)nn23)cc1OC, C/C(=C\c1ccccc1)C1NC(=O)c2c(sc3c2CCCC3)N1 (stereo unspecified), COc1ccc(/C=C/C(=O)OCC(=O)Nc2cccc(Oc3ccccc3)c2)c(OC)c1, Cc1cc(C)cc(OCC(=O)NNC(=O)CCN2C(=O)c3ccccc3C2=O)c1, CC(C)(C)OC(=O)NCCCCC1=CC2=CC(=O)C(C)(OC(=O)c3cccs3)C(=O)C2=CO1 (stereo unspecified), CC(C)CN(C(=O)CN1CCN(S(=O)(=O)c2ccccc2)CC1)c1c(N)n(CC(C)C)c(=O)[nH]c1=O, CC(Nc1oc(-c2ccccc2)nc1-c1ccccc1)c1ccccc1 (stereo unspecified), COCCNC(=O)c1ccc(N2CCC3(CC2)OCCO3)c([N+](=O)[O-])c1, COc1ccc(-c2nc3c(c4c2C[C@H](c2ccccc2)OC4)CN(C(=O)c2cccnc2)CC3)c(C)c1 1.97% [at 11.4 µM], NC(=O)c1ccccc1N=Cc1ccc2ccccc2c1, COCC(C)n1c(C)cc(C(=O)CSc2cc(C)c3ccccc3n2)c1C (stereo unspecified), CCN(/N=C/c1ccccc1)c1cc(=O)n(C)c(=O)[nH]1, N#C/C(=C/c1ccc(N2CCCCC2)o1)C(=O)NCCc1c[nH]c2ccccc12, CNC(=O)NC(=O)C(OC(=O)c1cccc(S(=O)(=O)N2CCCCC2)c1)c1ccccc1 (stereo unspecified), COc1cccc(CC(=O)N2CCc3nc(COc4ccccc4)c4c(c3C2)CO[C@@H](C)C4)c1 -2.68% [at 11.4 µM], CCOC(=O)c1c(NC(=O)C(C)Sc2c[nH]c3ccccc23)sc2c1CCC2 (stereo unspecified), COC(=O)c1c(NC(=O)CN2C(=O)NC(CCc3ccccc3)C2=O)sc2c1CCCCC2 (stereo unspecified), COC(=O)/C(C#N)=C/c1occc1C, Cc1ccc(C)c(NC(=S)NNC(=O)c2csc(C)c2)c1, COc1ccc(Br)cc1C(=O)NC(=S)Nc1cc(-c2nc3ccccc3[nH]2)ccc1C, CCOc1ccc2nc(C(=O)N3CCCC(C)C3)sc2c1 (stereo unspecified), Cn1cccc1/C=C1\SC(=S)N(NC(=O)c2ccc(Cl)cc2)C1=O, C=CC1=C2C=C(C3CC3)N(C(CO)CO)C=C2C(=O)C(C)(OC(=O)c2ccco2)C1=O (stereo unspecified) 3.57% [at 11.4 µM], COc1ccccc1OCC(=O)OCn1c(SC)nnc(C)c1=O, Brc1ccc(C2=NCCC(c3ccccc3)O2)cc1 (stereo unspecified) 0.263% [at 0.00818 µM], CCc1nnc(NC(=O)/C=C/c2ccc(C)o2)s1, CCc1nnc(NC(=O)CCN(c2ccc(C)cc2)S(=O)(=O)c2ccccc2)s1, COCOc1cc(OC)ccc1C(=O)/C=C/c1ccc([N+](=O)[O-])cc1, COc1ccc(-c2nc(-c3ccccc3)oc2Nc2ccc3ccccc3c2)cc1, Cc1nn(-c2ccccc2)c(C)c1/C=N/NC(=O)CSc1nc2ccccc2c(=O)n1-c1ccccc1, COCCN1C(=O)N[C@@H](CCc2ccccc2)[C@H](C(C)=O)[C@H]1C 1.29% [at 11.4 µM], O=C1OCCN1C(=O)[C@H]1[C@H](c2ccc(F)cc2)C(c2ccccc2)=NN1c1ccc(Br)cc1 -8.73% [at 0.00818 µM], CCCN=C1NC(=O)C(CC(=O)NCCc2ccc(OC)c(OC)c2)S1 (stereo unspecified), CCCc1cc(-c2n[nH]c(=S)n2Cc2ccccc2)cs1, COc1ccc(-c2c(C)cc3oc(=O)cc(-c4ccccc4)c3c2C)cc1C=O -1.15% [at 0.00818 µM], C=CCN1c2ccccc2[C@]23C[C@@H](C(=O)OC)N(S(=O)(=O)c4ccc([N+](=O)[O-])cc4)C2=NC(C(=O)OC)=C(C(=O)OC)[C@H]13 -1.48% [at 11.4 µM], Cc1ccccc1C(CC(=O)c1cccs1)C(C#N)C#N (stereo unspecified)

Potency, active:
N#C/C=C\Oc1ccc(Cl)cc1N 22.4 µM
